According to the supplement of paper PMC6555819:

Assays:
Assay in all cases: PBM binding z-score (relative to random genomic background probes); higher = stronger binding; sequences stand for … in GC…GCGATTGACAGCGTAGAATGAAGG
[1] = tested on: RARb homodimer (NR concentration 270 nM)
How it was run: (§1)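 Ligand-free nuclear receptor dimers were applied to custom Agilent 4×180K protein-binding microarrays whose double-stranded probes carried direct-repeat seeds, single-nucleotide variants, half-site ablations and random human genomic background sequences in 34-nt variable regions. Incubation lasted 1 h. Binding z-scores were computed against the random background probes from regression-normalized fluorescence.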

[2] = tested on: RARg:RXRa (NR concentration 270 nM, RXRa partner concentration 90 nM)
How it was run: as §1

[3] = tested on: RARg homodimer (NR concentration 270 nM)
How it was run: as §1

[4] = tested on: RXRa DBDmut IVT, anti-RXR (DBD mutation: RXRa K156A/R161A, NR concentration 90 nM)
How it was run: as §1

[5] = tested on: RXRa homodimer (NR concentration 180 nM)
How it was run: as §1

[6] = tested on: THRa:RXRa (NR concentration 90 nM, RXRa partner concentration 90 nM)
How it was run: as §1

[7] = tested on: THRa homodimer (NR concentration 90 nM)
How it was run: as §1

[8] = tested on: VDR homodimer (NR concentration 270 nM)
How it was run: as §1

Sequence: TCTGCTAGGTCAACCATGGTCAGCTAATCTGCTA
- PBM binding z-score [1]: 3.53
- PBM binding z-score [2]: 4.4
- PBM binding z-score [3]: 5.7
- PBM binding z-score [4]: 1.05
- PBM binding z-score [5]: 3.24
- PBM binding z-score [6]: 3.78
- PBM binding z-score [7]: 1.03
- PBM binding z-score [8]: -0.484

Sequence: GCTGCTAGGTCAACTGTTGGTCAGCTAAAGCTCG
- PBM binding z-score [1]: 3.66
- PBM binding z-score [2]: 5.23
- PBM binding z-score [3]: 5.32
- PBM binding z-score [4]: 1.66
- PBM binding z-score [5]: 3.12
- PBM binding z-score [6]: 2.84
- PBM binding z-score [7]: 0.983
- PBM binding z-score [8]: -0.34

Sequence: TCAAGTAGGTTAGGGGCATTCAGAATGGCGTCGA
- PBM binding z-score [1]: 1.23
- PBM binding z-score [2]: 0.789
- PBM binding z-score [3]: 0.56
- PBM binding z-score [4]: 1.29
- PBM binding z-score [5]: 1.08
- PBM binding z-score [6]: 1.45
- PBM binding z-score [7]: 0.575
- PBM binding z-score [8]: 1.48

Sequence: ATCTAAAGGTCGAGGTGAGTATAGAGAAAGGGAA
- PBM binding z-score [1]: 3.3
- PBM binding z-score [2]: 4.54
- PBM binding z-score [3]: 4.69
- PBM binding z-score [4]: 1.33
- PBM binding z-score [5]: 4.82
- PBM binding z-score [6]: 3.09
- PBM binding z-score [7]: 1.31
- PBM binding z-score [8]: 0.632

Sequence: TCTTGTAGATCAGCAGGTTAAGAAAGCTGGCCAA
- PBM binding z-score [1]: -0.155
- PBM binding z-score [2]: -0.199
- PBM binding z-score [3]: -0.355
- PBM binding z-score [4]: 0.476
- PBM binding z-score [5]: 0.261
- PBM binding z-score [6]: -0.0256
- PBM binding z-score [7]: -0.621
- PBM binding z-score [8]: -0.371

Sequence: ATATGTAGGTTAGCGGGTCATTCAGTTTGCGCAT
- PBM binding z-score [1]: 2.65
- PBM binding z-score [2]: 2.83
- PBM binding z-score [3]: 2.37
- PBM binding z-score [4]: 1.42
- PBM binding z-score [5]: 2.77
- PBM binding z-score [6]: 2.06
- PBM binding z-score [7]: 1.08
- PBM binding z-score [8]: 2.76

Sequence: CTCGAAAGGTCGGTTGAGGAGAGTATACGGATAA
- PBM binding z-score [1]: 1.66
- PBM binding z-score [2]: 2.45
- PBM binding z-score [3]: 2.43
- PBM binding z-score [4]: 0.577
- PBM binding z-score [5]: 1.74
- PBM binding z-score [6]: 4.2
- PBM binding z-score [7]: -0.262
- PBM binding z-score [8]: 0.602

Sequence: CGTCCAAGGTCAGCAGGTCAGTAAAAGCGACGTG
- PBM binding z-score [1]: 4.97
- PBM binding z-score [2]: 6.32
- PBM binding z-score [3]: 6.68
- PBM binding z-score [4]: 2.49
- PBM binding z-score [5]: 5.07
- PBM binding z-score [6]: 3.97
- PBM binding z-score [7]: 2.48
- PBM binding z-score [8]: 1.81

Sequence: TCATATAGGTCAAGGTGAAAGTCGAACGATATGA
- PBM binding z-score [1]: 3.84
- PBM binding z-score [2]: 5.31
- PBM binding z-score [3]: 5.43
- PBM binding z-score [4]: 1.56
- PBM binding z-score [5]: 5.05
- PBM binding z-score [6]: 3.47
- PBM binding z-score [7]: 1.36
- PBM binding z-score [8]: 0.356

Sequence: TCAGATAGGTAAATGCTAGGTGAAAGTCCGATCT
- PBM binding z-score [1]: 0.292
- PBM binding z-score [2]: 0.258
- PBM binding z-score [3]: 0.0345
- PBM binding z-score [4]: 1.06
- PBM binding z-score [5]: 0.464
- PBM binding z-score [6]: 1.22
- PBM binding z-score [7]: -0.0517
- PBM binding z-score [8]: -0.287

Sequence: ATCTGTAGGTAACAAGTTCAGTGAAAGAGAGGAC
- PBM binding z-score [1]: 2.16
- PBM binding z-score [2]: 1.44
- PBM binding z-score [3]: 1.42
- PBM binding z-score [4]: 0.851
- PBM binding z-score [5]: 0.902
- PBM binding z-score [6]: 1.26
- PBM binding z-score [7]: 0.755
- PBM binding z-score [8]: 2.46

Sequence: TCTCGGAGGGCACGAAAGGTCAGAGCTCGACATC
- PBM binding z-score [1]: 5.03
- PBM binding z-score [2]: 6.01
- PBM binding z-score [3]: 6.16
- PBM binding z-score [4]: 1.09
- PBM binding z-score [5]: 5.58
- PBM binding z-score [6]: 4.4
- PBM binding z-score [7]: 0.163
- PBM binding z-score [8]: 1.1

Sequence: TCTAGCAGGCGAGAGGGTCACTCAAGAGGTACGG
- PBM binding z-score [1]: 2.17
- PBM binding z-score [2]: 2.04
- PBM binding z-score [3]: 1.83
- PBM binding z-score [4]: -0.024
- PBM binding z-score [5]: 2.15
- PBM binding z-score [6]: 1.52
- PBM binding z-score [7]: -0.333
- PBM binding z-score [8]: 0.103

Sequence: CTACCAAGGTTAACAAGGTCGTTGATTACTATTC
- PBM binding z-score [1]: 2.69
- PBM binding z-score [2]: 2.82
- PBM binding z-score [3]: 2.39
- PBM binding z-score [4]: 2.35
- PBM binding z-score [5]: 2.98
- PBM binding z-score [6]: 3.39
- PBM binding z-score [7]: 1.93
- PBM binding z-score [8]: 3.98
